This is an account of results in PubChem BioAssay.

Values without a mark were called inactive. For part of these data: Entries with a potency or affinity are not part of this list. Calls of active or inactive are those of the source. Unless noted, the rule behind the calls is not given here.

Assay [1] is described as follows: antimalarial activity against Dd2 strain (AID 2302;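 active = growth inhibition above 50% at the single 2 µM test dose, taken to imply half-maximal potency below 2 µM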;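 note: 0% = DMSO untreated growth and 100% = chloroquine plus artemisinin killed control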). As to conditions: P. falciparum Dd2 in RBCs, LDH growth readout, 72 h; at 2 µM; hits give high values.
Assay [2] in a line: human hepatoma cell viability loss – ATP luminescence, cytotoxicity control for P. falciparum antimalarial project, primary screen (AID 2303;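 active = inhibition above 50%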;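 note: 0% = DMSO wells and 100% = digitonin-killed cells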). Conditions: HepG2 viability, 24-48 h, at 10 µM, hits give high values.
Assay [3] addresses L-lactate dehydrogenase (Plasmodium falciparum (isolate CDC / Honduras)) (UniProt Q27743). Put plainly: PfLDH activity inhibition – cell lysate, 3D7 strain, counter-screen for P. falciparum growth inhibition project (AID 2304).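 Note: 0% = vehicle and 100% = reference inhibitor.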 Conditions: P. falciparum 3D7 crude extract, LDH APAD/NBT absorbance; at 2 µM; hits give high values.
Assay [4] is described as follows: inhibition of 3D7 malaria parasite growth – strain 3D7 (AID 2306).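 Note: 0% = DMSO wells and 100% = chloroquine plus artemisinin control wells.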 As to conditions: P. falciparum 3D7 erythrocytic growth, LDH absorbance, 72 h; at 2 µM; hits give high values.
Assay [5] concerns the target Calcium-dependent protein kinase 1 (Plasmodium falciparum (isolate 3D7)) (UniProt P62344). The experiment in a line: PfCDPK1 kinase inhibitors, biochemical, TCAMS library (AID 1159585; cut-off not given, nearly all actives have IC50 up to about 0.98 µM;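 note: inhibitors leave more ATP so luminescence rises with inhibition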). As to conditions: recombinant PfCDPK1, Kinase-Glo ATP depletion luminescence.
The target of assay [6] is Plasmodium falciparum protein kinase 6 (PK6, PF3D7_1337100) (UniProt Q8IDW1). Put plainly: PfPK6 kinase inhibitors, biochemical, TCAMS library (AID 1159586). Conditions: recombinant PfPK6, Kinase-Glo ATP depletion luminescence.
Assay [7] concerns the target Protein kinase 7 (PK7), Plasmodium falciparum 3D7 (PF3D7_0213400) (UniProt Q7YTF7). The experiment in a line: inhibition of Plasmodium PK7 catalytic activity – biochemical, TCAMS antimalarial set, Kinase-Glo luminescence (AID 1159587). As to conditions: recombinant PfPK7, Kinase-Glo ATP depletion luminescence.
Assay [8] has as its target Calcium-dependent protein kinase 4 (Plasmodium falciparum (isolate 3D7)) (UniProt Q8IBS5). The experiment in a line: PfCDPK4 kinase inhibitors, biochemical, TCAMS library (AID 1159588; cut-off not given, nearly all actives have IC50 up to about 0.91 µM). Conditions: recombinant PfCDPK4, Kinase-Glo ATP depletion luminescence.

Plasmodium falciparum protein kinase 6 (PK6, PF3D7_1337100), sequence (Q8IDW1 1-305): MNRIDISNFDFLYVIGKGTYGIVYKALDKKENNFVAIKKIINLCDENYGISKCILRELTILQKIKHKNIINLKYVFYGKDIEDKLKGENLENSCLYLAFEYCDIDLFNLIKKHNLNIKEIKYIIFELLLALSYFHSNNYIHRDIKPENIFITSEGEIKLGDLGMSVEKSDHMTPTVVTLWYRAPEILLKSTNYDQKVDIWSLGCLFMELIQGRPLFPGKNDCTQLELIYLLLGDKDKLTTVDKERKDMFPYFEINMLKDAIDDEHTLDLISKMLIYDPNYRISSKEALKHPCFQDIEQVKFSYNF
Calcium-dependent protein kinase 1 (Plasmodium falciparum (isolate 3D7)), sequence (P62344 whole entry, looked up): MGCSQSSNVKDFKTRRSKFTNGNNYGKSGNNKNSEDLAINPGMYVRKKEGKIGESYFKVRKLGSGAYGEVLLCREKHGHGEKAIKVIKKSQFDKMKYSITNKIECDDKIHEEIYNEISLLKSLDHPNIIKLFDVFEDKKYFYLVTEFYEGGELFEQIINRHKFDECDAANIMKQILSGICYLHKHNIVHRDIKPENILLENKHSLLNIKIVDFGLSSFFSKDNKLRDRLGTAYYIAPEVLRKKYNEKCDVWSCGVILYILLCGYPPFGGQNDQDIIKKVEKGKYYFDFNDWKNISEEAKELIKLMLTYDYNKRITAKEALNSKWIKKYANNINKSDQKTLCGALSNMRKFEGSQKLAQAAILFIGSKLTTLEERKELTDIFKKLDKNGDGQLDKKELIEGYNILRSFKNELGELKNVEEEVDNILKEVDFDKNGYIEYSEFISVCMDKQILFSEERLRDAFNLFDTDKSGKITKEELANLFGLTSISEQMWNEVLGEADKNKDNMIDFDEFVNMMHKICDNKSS
Calcium-dependent protein kinase 4 (Plasmodium falciparum (isolate 3D7)), sequence (Q8IBS5 whole entry, looked up): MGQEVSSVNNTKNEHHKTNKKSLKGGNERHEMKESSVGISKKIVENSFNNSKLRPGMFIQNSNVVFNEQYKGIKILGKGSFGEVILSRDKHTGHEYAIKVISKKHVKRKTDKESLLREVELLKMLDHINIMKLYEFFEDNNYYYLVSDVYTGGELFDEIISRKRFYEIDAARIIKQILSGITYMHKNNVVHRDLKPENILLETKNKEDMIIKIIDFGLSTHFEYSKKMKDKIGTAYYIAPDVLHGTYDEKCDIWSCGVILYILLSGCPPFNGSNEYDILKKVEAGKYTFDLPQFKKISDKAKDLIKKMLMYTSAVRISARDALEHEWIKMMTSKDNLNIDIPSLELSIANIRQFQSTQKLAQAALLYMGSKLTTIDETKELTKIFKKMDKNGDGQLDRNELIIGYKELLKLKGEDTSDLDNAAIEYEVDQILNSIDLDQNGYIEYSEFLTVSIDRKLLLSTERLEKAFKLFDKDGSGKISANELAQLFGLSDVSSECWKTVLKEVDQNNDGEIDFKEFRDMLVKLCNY
L-lactate dehydrogenase (Plasmodium falciparum (isolate CDC / Honduras)), sequence (Q27743 whole entry, looked up): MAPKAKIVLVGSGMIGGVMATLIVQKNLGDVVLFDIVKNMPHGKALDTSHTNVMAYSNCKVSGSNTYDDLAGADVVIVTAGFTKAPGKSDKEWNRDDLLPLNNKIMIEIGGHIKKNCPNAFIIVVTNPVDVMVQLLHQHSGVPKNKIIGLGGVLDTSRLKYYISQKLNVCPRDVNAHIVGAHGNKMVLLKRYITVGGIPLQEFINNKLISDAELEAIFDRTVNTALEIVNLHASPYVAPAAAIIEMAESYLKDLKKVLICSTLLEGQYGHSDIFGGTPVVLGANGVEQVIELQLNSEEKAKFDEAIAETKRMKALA
Protein kinase 7 (PK7), Plasmodium falciparum 3D7 (PF3D7_0213400), sequence (Q7YTF7 1-343): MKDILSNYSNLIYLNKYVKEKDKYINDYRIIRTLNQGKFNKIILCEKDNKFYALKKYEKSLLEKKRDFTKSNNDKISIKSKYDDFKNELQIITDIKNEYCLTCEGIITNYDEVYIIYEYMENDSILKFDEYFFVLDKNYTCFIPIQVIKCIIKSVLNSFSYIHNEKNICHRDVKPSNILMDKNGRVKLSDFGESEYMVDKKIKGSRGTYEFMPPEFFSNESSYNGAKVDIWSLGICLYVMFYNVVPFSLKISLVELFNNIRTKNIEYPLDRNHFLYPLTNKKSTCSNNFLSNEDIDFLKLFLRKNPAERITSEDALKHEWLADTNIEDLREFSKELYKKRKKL

As for `Cc1ccc(-c2ccn(Cc3ccc(OCc4ccccc4)cc3)n2)cn1` (tested in a mixture with another compound), the growth inhibition was 92% (active) in assay [1] and 93% (active) in assay [4]. In addition, the figures for the inhibition in assay [2] and in assay [3] were 1% and -3%, respectively. The outcome in assay [5], in assay [6], in assay [7] and in assay [8] was inactive.

Regarding `CC(C)NCc1ccc(-c2cccc(NC(=O)c3ccc(Cl)cc3)c2)cc1`, the growth inhibition was 82% (active) in assay [1] and 100% (active) in assay [4]. Further, the inhibition in assay [2] was 20%; in assay [3], -7%. The outcome in assay [5], in assay [6], in assay [7] and in assay [8] was inactive.

On to `O=C(NC1CCC(N2CCN(c3cccc4[nH]ccc34)CC2)CC1)c1cc2cccnc2[nH]1` (centres undefined), for which the growth inhibition in assay [1] was 85% (active); in assay [4], 99% (active). Moreover, the inhibition in assay [2] was 9%; in assay [3], -2%. The result in assay [5], in assay [6], in assay [7] and in assay [8] was inactive.

As for `COc1ccc(OC)c(NC(=O)C2c3ccccc3C(=O)N(CC(C)C)C2c2cccs2)c1` (centres undefined), the values for the growth inhibition in assay [1] and in assay [4] were 66% (active) and 100% (active), respectively. For the same compound, the inhibition is 9% in assay [2] and -5% in assay [3]. Also, the outcome in assay [5], in assay [6], in assay [7] and in assay [8] was inactive.

In the case of `CCCCCCNc1cc(C)nc2ccc(OC)cc12`, the growth inhibition is 94% (active) in assay [1] and 100% (active) in assay [4]. Further, the inhibition in assay [2] was 19%; in assay [3], -2%. For the same compound, the outcome in assay [5], in assay [6], in assay [7] and in assay [8] was inactive.

Consider `COc1nc2c(CCN3CC[C@@H](NCc4cc(C#N)c5c(c4)CCO5)[C@@H](O)C3)ccnc2cc1F`, for which the values for the growth inhibition in assay [1] and in assay [4] were 35% and 92% (active), respectively. For the same compound, the inhibition in assay [2] is 21%; in assay [3], -1%. Further, the result in assay [5], in assay [6], in assay [7] and in assay [8] was inactive.

In the case of `CCn1ncc2c(NC3CCOCC3)c(CNC(=O)c3ccnn3C)c(C)nc21`, the growth inhibition in assay [1] and in assay [4] was 98% (active) throughout. The inhibition was -11% in assay [2] and -2% in assay [3]. Besides, the result in assay [5], in assay [6], in assay [7] and in assay [8] was inactive.

Consider `CCN(CC)CCCC(C)Nc1c2ccccc2nc2c1ccc1ccccc12` (centres undefined), for which the growth inhibition in assay [1] is 34%; in assay [4], 96% (active). Further, the inhibition in assay [2] was 18%; in assay [3] it was 3%. Besides, the outcome in assay [5], in assay [6], in assay [7] and in assay [8] was inactive.

As for `CCOc1cc(O)c(-c2nc(N)ncc2-c2ccc3c(c2)OCCO3)cc1CC`, the growth inhibition in assay [1] was 68% (active); in assay [4], 99% (active). For the same compound, the inhibition was -5% in assay [2] and -1% in assay [3]. In addition, the result in assay [5], in assay [6], in assay [7] and in assay [8] was inactive.

Turning to `Cc1cc(C)cc(N2C(N)=NC(N)=NC2(C)C)c1`, the growth inhibition in assay [1] is 6%; in assay [4], 93% (active). Also, the inhibition in assay [2] is 58% (active); in assay [3], -4%. The result in assay [5], in assay [6], in assay [7] and in assay [8] was inactive.

Turning to `COc1ccccc1C(=O)N1CCN(Cc2cccs2)CC1`, the growth inhibition in assay [1] was 1%; in assay [4], 96% (active). The values for the inhibition in assay [2] and in assay [3] were 87% (active) and -1%, respectively. Also, the result in assay [5], in assay [6], in assay [7] and in assay [8] was inactive.

For `Cc1c(CN2CCCCC2)cccc1OCCCNc1nc(NCCc2ccc(O)cc2)nc(N2CCNCC2)n1`, the growth inhibition in assay [1] was 23%; in assay [4], 101% (active). The inhibition in assay [2] was 26%; in assay [3], 3%. The outcome in assay [5], in assay [6], in assay [7] and in assay [8] was inactive.

Take `O=C(NC1CCN(CCCc2ccccc2)CC1)c1ccc(-c2cccc(C(F)(F)F)c2)s1`: the growth inhibition was 47% in assay [1] and 95% (active) in assay [4]. In addition, the inhibition was 93% (active) in assay [2] and 1% in assay [3]. The result in assay [5], in assay [6], in assay [7] and in assay [8] was inactive.

As to `CCCc1cc(Cc2cnc(N)nc2N)cc(CC)c1OC`, the growth inhibition in assay [1] was 1%; in assay [4], 97% (active). Further, the inhibition in assay [2] is 4%; in assay [3], -7%. For the same compound, the result in assay [5], in assay [6], in assay [7] and in assay [8] was inactive.

`CS(=O)(=O)Nc1ccc(OCCCCCCOc2ccc(NS(C)(=O)=O)cc2)cc1`: the growth inhibition in assay [1] is 82% (active); in assay [4], 93% (active). The inhibition in assay [2] is 3%; in assay [3], 4%. In addition, the outcome in assay [5], in assay [6], in assay [7] and in assay [8] was inactive.

Regarding `Cc1cccc2[nH]c(-c3cccc(-c4cccc(NC(=O)Nc5cccc(C#N)c5)c4)c3)nc12`, the growth inhibition in assay [1] was 99% (active); in assay [4], 101% (active). For the same compound, the inhibition was 22% in assay [2] and 6% in assay [3]. Also, the result in assay [5], in assay [6], in assay [7] and in assay [8] was inactive.

Take `O=C(NCc1ccccc1F)c1ccc(N2CCC(NCc3cccc(-n4cccn4)c3)CC2)cc1`: the growth inhibition in assay [1] is 3%; in assay [4], 89% (active). For the same compound, the values for the inhibition in assay [2] and in assay [3] were 9% and 4%, respectively. Also, the outcome in assay [5], in assay [6], in assay [7] and in assay [8] was inactive.

As for `CC(C)CNCc1cccc(-c2cccc(CNc3ccc4ncccc4c3)c2)c1`, the results for the growth inhibition in assay [1] and in assay [4] were 28% and 92% (active), respectively. For the same compound, the inhibition in assay [2] was 23%; in assay [3], 6%. In addition, the result in assay [5], in assay [6], in assay [7] and in assay [8] was inactive.
